Screens deposited in PubChem BioAssay by The Scripps Research Institute Molecular Screening Center.
Most compounds without a hit are left out; they make up all but 2.3% or so of the library.
MsrA act – bovine methionine sulfoxide reductase A activation; purified bovine MsrA, absorbance read-out; activation, % at 10.6 µM; 0.3% of 360,000 active; in the data active = activation above about 7.5%
PP5 primary – PP5 (human) phosphatase inhibition. P53041. purified PP5c, OMFP substrate fluorescence. inhibition, % at 6.7 µM. 0.18% of 320,000 active;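 active = inhibition above the campaign's mean inhibition across all tested compounds plus 3 SD, cut at about 9.5% in these data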
MsrA inh – bovine MsrA inhibition. purified bovine MsrA, absorbance read-out. inhibition, % at 15.5 µM. 0.75% of 360,000 active
PP1 counter – counter-screen for PP5 inhibitors: inhibitors of human PP1-alpha | P62136 | purified PP1alpha, OMFP fluorescence | inhibition, % at 6.7 µM | 0.9% of 320,000 active | AID 2235;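 active = inhibition above the mean inhibition of all tested compounds plus 3 SD, computed separately for each screening campaign, cut at about 15% in these data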
Target sequence (P62136 whole entry, looked up): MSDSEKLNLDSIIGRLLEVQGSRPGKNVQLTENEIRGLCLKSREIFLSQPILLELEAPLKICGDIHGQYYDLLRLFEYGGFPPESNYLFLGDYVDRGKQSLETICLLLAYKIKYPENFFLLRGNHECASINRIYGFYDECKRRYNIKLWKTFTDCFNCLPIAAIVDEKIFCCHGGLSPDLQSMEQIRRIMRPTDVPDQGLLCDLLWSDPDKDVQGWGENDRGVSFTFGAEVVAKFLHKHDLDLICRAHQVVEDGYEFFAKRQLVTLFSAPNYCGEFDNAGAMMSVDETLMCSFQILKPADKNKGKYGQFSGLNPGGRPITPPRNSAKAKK
ZTA DNA inh – ZTA (EBV) inhibition in EBNA-1 counter-screen | P03206 | ZTA-DNA binding, fluorescence polarization | inhibition, % at 11 µM | 0.15% of 320,000 active | AID 2234; in the data active = inhibition above about 33%
Target sequence (P03206 whole entry, looked up): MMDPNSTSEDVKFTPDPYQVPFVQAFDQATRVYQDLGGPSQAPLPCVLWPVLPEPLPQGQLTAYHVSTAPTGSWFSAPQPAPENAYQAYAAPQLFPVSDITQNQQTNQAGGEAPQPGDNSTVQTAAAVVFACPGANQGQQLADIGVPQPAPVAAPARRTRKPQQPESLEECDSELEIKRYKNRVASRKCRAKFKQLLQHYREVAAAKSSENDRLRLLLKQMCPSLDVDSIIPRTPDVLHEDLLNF
EBNA-1 inhibitor – blocks EBNA-1 binding to DNA | EBNA-1 DNA binding, fluorescence polarization | inhibition, % at 14.8 µM | 0.34% of 300,000 active | AID 1950; in the data active = inhibition above about 28%
MsrA conf – bovine MsrA inhibition, confirmed; shares compounds with MsrA inh; purified bovine MsrA, absorbance read-out; inhibition, % at 15.5 µM; 41% of 2,300 active; AID 651822;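 also: coupled to thioredoxin reductase with NADPH and selenocystamine and DMSO as substrate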
Numbers stand for hits; - = inactive; . = no result shown. Rule as the data show it, unless noted: active = inhibition above about 4.5%; inactive = the rest.

SMILES	MsrA act	PP5 primary	MsrA inh	PP1 counter	ZTA DNA inh	EBNA-1 inhibitor	MsrA conf
Nc1n[nH]c(N)c1N=Nc1ccccc1	-	-	5.0	-	-	-	-
Cn1nc(C(C)(C)C)c([N+](=O)[O-])c1C(=O)Nc1ccccc1	-	-	-	-	-	-	.
COc1cc(/C=N/Nc2nc3c(c(=O)n(C)c(=O)n3C)n2Cc2ccccc2)ccc1OC(=O)c1ccco1	-	-	5.4	-	-	-	-
COc1cccc(/C=N/Nc2nc3ccccc3[nH]2)c1O	-	-	5.9	-	-	-	5.2
CCOC(=O)N=Nc1c2ccccc2c2nc3no[nH]c3nc12	-	.	14	.	.	.	18
CCCC(=O)NC(c1cccc([N+](=O)[O-])c1)c1ccc2cccnc2c1O (configuration not stated)	-	.	-	.	.	.	.
C[C@@H]1C=CCCO[C@]12C(=O)N(CC1CC1)c1ccccc12	.	.	-	.	.	.	.
O=[N+]([O-])c1ccc(O)c(C=NNc2ccc(S(=O)(=O)O)cc2)c1	-	.	5.3	.	.	.	6.2
Cc1ccc(C(=O)N=c2sccn2C)cc1S(=O)(=O)N1CCOCC1	-	-	6.0	-	-	-	-
O=S(=O)(Nc1nc2ccccc2nc1OCC(F)(F)F)c1cccs1	-	-	4.9	-	-	-	-
O=C(NCCc1ccccc1Cl)[C@@H]1CCCN1C(=O)[C@@H](NC(=O)N1CCOCC1)C1CCCCC1	.	.	-	.	.	.	.
CCN(CC)C(=O)[C@H]1C[C@@H]2[C@H](C[C@@H](c3ccccc3)[C@H]1C)N(c1ccc(F)cc1)C(=O)N2C/C=C(\C)CCC=C(C)C	.	.	-	.	.	.	.
COC(=O)N/N=C/c1cc(Br)ccc1O	-	-	-	-	-	-	.
COC(=O)Cn1c(=NC(=O)c2nc3ccccc3s2)sc2cc(S(C)(=O)=O)ccc21	.	-	-	-	-	-	.
CCc1cccc(C)c1NC(=O)CCN1C(=O)NC(C)(C)C1=O	-	-	-	-	-	.	.
COc1ncccc1C(=O)N1CCCC(N2CCN(c3ccc(F)cc3)CC2)C1 (configuration not stated)	-	-	-	-	-	-	.
CCN(Cc1ccccc1)c1ccccc1	-	.	-	.	.	.	.
COCCNC(=O)/C(C#N)=C/c1ccc(C)o1	-	-	6.8	-	-	-	-
CCCCN1CC(COc2ccc(OC)cc2)OCCS1(=O)=O (configuration not stated)	.	.	-	.	.	.	.
Cc1ccn2cc(-c3cccc([N+](=O)[O-])c3)nc2c1	-	-	-	-	-	-	.
C[C@H](O)[C@@H]1C(=O)N2CCc3c([nH]c4cccc(-c5ccccc5)c34)[C@@H]2C[C@@H]1N(C)C(=O)c1ccco1	.	.	-	.	.	.	.
Cc1ccc2[nH]c(=O)c(CN(Cc3cccnc3)Cc3nnnn3CCN3CCOCC3)cc2c1	-	-	5.1	-	-	-	-
Cc1[nH]c2ccccc2c1/C=N/NC(=O)c1cc(-c2cccs2)[nH]n1	-	-	4.7	-	-	-	-
O=c1ccc2ccc(O[C@@H]3O[C@H](CO[C@@H]4OC[C@](O)(CO)[C@H]4O)[C@@H](O)[C@H](O)[C@H]3O)cc2o1	-	-	-	-	-	.	.
COc1ccc(N=Cc2ccc(N(CCC#N)CCC#N)cc2)cc1	-	.	4.9	.	.	.	4.9
SMILES	MsrA act	PP5 primary	MsrA inh	PP1 counter	ZTA DNA inh	EBNA-1 inhibitor	MsrA conf
CC(=O)NC(=S)Nc1sc2c(c1C(N)=O)CCC(C)C2 (configuration not stated)	-	-	-	-	-	-	.
O=C(NCC(O)CN1CCOCC1)c1ccc([N+](=O)[O-])cc1 (configuration not stated)	-	-	-	-	-	-	.
O=C(Nc1nc2cc3c(cc2s1)OCCO3)c1ccncc1	-	-	-	-	-	-	.
Cc1cccn2c(=O)nc(SCC(=O)N3CC(C)OC(C)C3)nc12 (configuration not stated)	-	-	5.5	-	-	-	-
O=Cc1cn(-c2ccccc2)nc1-c1ccccc1	-	-	14.0	-	-	-	11.4
O=[N+]([O-])c1cc(S(=O)(=O)Nc2ccccc2)ccc1Nc1ccccc1	-	.	5.7	.	.	.	-
C/C(=N\N=C1\NC(=O)CC(C(=O)O)S1)c1cccs1 (configuration not stated)	-	-	5.0	-	-	-	-
Cc1nn(-c2ccc(F)cc2)c(Cl)c1/C=N/NC(=O)c1cccs1	-	-	-	-	-	-	.
CCCN(C)C1CN(Cc2cn(Cc3ccc(F)cc3)nn2)S(=O)(=O)C1 (configuration not stated)	-	.	-	.	.	.	.
CCNC(=O)N(C)[C@H]1C[C@@H](c2ccccc2)N(C(C)=O)C[C@H]1CO	.	.	-	.	.	.	.
CCOc1ccc(CCNC(=O)c2ccc3c(c2)NC(=O)C2CCCN32)cc1OCC (configuration not stated)	.	-	.	-	-	-	.
O=C(Nc1ccc(Oc2ccsc2C(=O)O)cc1)c1ccccc1F	-	-	-	-	-	-	.
O=c1cc(-c2ccc(O)c(O)c2)oc2c(C3O[C@H](CO)[C@@H](O)[C@H](O)[C@H]3O)c(O)cc(O)c12 (some centres not stated)	-	-	5.6	-	-	-	-
O=C(NC(=S)Nc1ccc2[nH]c(=O)[nH]c2c1)c1ccccc1[N+](=O)[O-]	-	-	-	-	-	-	.
CC(C)CNC(=O)c1coc(=O)c(Br)c1	-	-	5.7	-	-	-	6.1
NC(=O)c1ccc(SCC(=O)NC2CCCCC2)c([N+](=O)[O-])c1	-	-	-	-	-	-	.
CC(=O)N=Cc1c(C)c(C#N)c(=O)n(C)c1O	-	-	-	-	-	-	.
O=C(N/N=C/c1ccc(O)c(O)c1)N/N=C/c1ccc(O)c(O)c1	-	.	5.7	.	.	.	-
O=C1OC(c2ccccc2)=N/C1=C\C=C\c1ccco1	-	-	4.9	-	-	-	-
O=c1[nH]ncc(N/N=C\c2ccc(O)cc2O)c1Cl	-	-	6.5	-	-	-	6.2
Cc1nc(N/N=C/c2ccc(O)cc2O)cc(N2CCOCC2)n1	-	-	4.8	-	-	-	-
O=C(Nc1ccccc1C(=O)Nc1ccccc1C(=O)O)c1ccccc1	-	-	-	-	-	-	.
COc1ccc(C(=O)N(CN2CCCC2=O)c2nccs2)cc1OC	-	-	7.5	-	-	-	5.1
Cc1ccc(-c2cc(C(=O)O)c3cc(Br)ccc3n2)o1	-	-	-	-	-	-	.
O=C(N/N=C/c1ccc([N+](=O)[O-])cc1)c1[nH]ncc1Br	-	-	4.9	-	-	-	-
SMILES	MsrA act	PP5 primary	MsrA inh	PP1 counter	ZTA DNA inh	EBNA-1 inhibitor	MsrA conf
Cc1c(CC(=O)N[C@@H](C)C(=O)O)c(=O)oc2cc3c(cc12)CCC(C)(C)O3	-	-	5.3	-	-	-	-
Cc1ccc(S(=O)(=O)N2CCCCC2)cc1NC(=O)CSc1ncnc2ccccc12	-	-	-	-	-	-	.
COc1cc(/C=N/Nc2nc3ccccc3[nH]2)cc(OC)c1O	-	-	5.1	-	-	-	4.7
Oc1ccc(/C=N/Nc2nccnc2Cl)c(O)c1	-	-	5.1	-	-	-	-
CC1CCN(C2=NC(=O)/C(=C/c3ccccc3F)S2)CC1	-	-	5.4	-	-	-	-
CC(=O)Nc1ccc(NC(=O)c2cccc(-c3cc4ccccc4oc3=O)c2)cc1	-	-	-	-	-	-	.
COc1ccc2c(c1)c(C(=O)N/N=C/c1ccc(O)c(O)c1)c(C)n2C	-	-	5.5	-	-	-	-
CC(C)(C)OC(=O)N1CCC[C@@H]1C(=O)N1CCC[C@H]1C(=O)NCc1ccccc1	.	.	-	.	.	.	.
